SARS 3CLpro inh = SARS-CoV 3CLpro protease inhibition; P0C6X7; recombinant SARS-CoV 3CLpro, quenched FRET peptide cleavage; inhibition, % at 6 µM; 290,000 compounds, 0.14% hits; AID 1706; in the data active = inhibition above about 12%
BJeLR lethal = BJeLR cell viability loss; BJeLR (HRASV12) viability, CellTiter-Glo ATP luminescence, 48 h; inhibition, % (test concentration not listed); 300,000 compounds, 0.17% hits; AID 1554; in the data active = inhibition above about 50%
DUSP3 inh = blocks human VHR1 dual specificity phosphatase | P51452 | recombinant VHR phosphatase, pNPP absorbance | inhibition, % at 13.3 µM | 290,000 compounds, 0.52% hits | AID 1654; in the data active = inhibition above about 50%
PrPC surface inh = reduces human prion protein on the cell surface; P04156; cell surface PrPC, TR-FRET read-out; inhibition, % at 13.8 µM; 370,000 compounds, 0.43% hits; AID 720596; in the data active = inhibition above about 24%; note: 0% = median of the test wells and 100% = reference compound wells
PrPC TRFRET cf = confirmation of inhibitors of cell surface human prion protein; shares compounds with PrPC surface inh; cell surface PrPC level, TR-FRET; inhibition, % at 13.8 µM; 1,500 compounds, 65% hits; in the data active = inhibition above about 25%
LD9 tox = kills or reduces viability of LD9 cells in PrPc counter-screen | AID 743201 | inhibition, % at 13.8 µM | LD9 cells cytotoxicity, luminescence viability | 1,500 compounds, 29% hits | shares compounds with PrPC surface inh; in the data active = inhibition above about 9.5%
An asterisk follows results filed as active; ? = inconclusive; · = not tested or not shown. An excerpt weighted towards active compounds, which were near 1.1% of everything screened.

SMILES | SARS 3CLpro inh | BJeLR lethal | DUSP3 inh | PrPC surface inh | PrPC TRFRET cf | LD9 tox
CC[C@H](C)[C@@H]1NC(=O)CNC(=O)c2csc(n2)[C@H](C(C)(C)O)OC(=O)C(C)(C)[C@H](CCCC(C)(Cl)Cl)OC(=O)c2csc1n2 | · | · | · | 34* | 26* | 9
Cc1cccnc1Nc1nc(-c2ccccc2)cs1 | -2 | 11 | 8 | 9 | · | ·
O=C(N[C@@H](Cc1cccnc1)C(=O)N1CCC[C@H]1C(=O)NCCc1ccccc1Cl)c1ccccc1 | · | · | · | -2 | · | ·
COc1ccc(CC(N)c2csc(Nc3ncccn3)n2)cc1 (stereo unspecified) | · | · | · | 38* | 38* | 3
CCc1nc2ccccc2c(C(=O)OCC(=O)Nc2cccc(S(=O)(=O)N3CCOCC3)c2)c1C | 1 | 2 | 33 | 26* | 12 | 10*
COc1ccccc1C#Cc1cnc2c(c1)C(=O)N([C@H](C)CO)C[C@@H](C)[C@@H](CN(C)C(=O)c1ccc3c(c1)OCO3)O2 | · | · | · | 2 | · | ·
CCN(CC)C(=O)CSc1nc(-c2cccs2)cc(-c2cccs2)c1C#N | -2 | -4 | -5 | -2 | · | ·
CCCCCCCCN1C(=O)[C@@H](CC(=O)N2CCCC2)C[C@@]2(C(=O)OC)C1=C[C@H](C(C)C)O[C@@H]2C1CC1 | · | · | · | 30* | 36* | -3
CCC(Sc1nc(-c2ccccc2)c(C#N)c(=O)[nH]1)C(=O)Nc1nnc(C)s1 (stereo unspecified) | 3 | 16 | -4 | 28* | 48* | -6
Cn1c(=O)c([N+](=O)[O-])c(Cl)c2ccccc21 | -3 | 14 | 8 | 57* | 50* | 98*
COc1cc(CN2CCN(Cc3cccc(OC)c3OC)CC2)cc(OC)c1 | -6 | -5 | 4 | 28* | -4 | 0
CCc1cc(=O)oc2c(C)c(OCC(=O)NCCCN3CCOCC3)ccc12 | -2 | 2 | 61 | 1 | · | ·
S=c1[nH]c2ccccc2n2c(=S)[nH]nc12 | -2 | 8 | -2 | 30* | 59* | 0
C[C@@H]1CNC(=O)c2c(C(=O)N3CCN(c4ccccc4)CC3)ncn21 | · | · | · | -5 | · | ·
Cc1ccc(S(=O)(=O)NCc2ccc3c(c2)cc(C)n3C)cc1 | 2 | -8 | 2 | 37* | 6 | -4
CCOc1ccc(C(=O)Nc2ccc3[nH]ncc3c2)cc1 | 5 | 6 | 23 | 33* | 7 | 1
Cc1cc(NC(=O)CSc2nc(-c3ccccc3)c(C#N)c(=O)[nH]2)no1 | 3 | 5 | 36 | 41* | 56* | -5
Cc1ccc(N(C(=O)c2csnn2)C(C(=O)NCc2ccccc2)c2ccccn2)cc1 (stereo unspecified) | 4 | 2 | -3 | 8 | · | ·
CSCC[C@@H](CO)NC(=O)[C@H]1O[C@@H](n2ccc(=O)[nH]c2=O)[C@H](O)[C@@H]1O | · | · | · | -5 | · | ·
O=C(Nc1ccc2c(c1)OCO2)c1cc(C2CCCN(C(=O)CCc3ccccc3)C2)on1 (stereo unspecified) | · | · | · | 38* | 25* | -1
COC(=O)[C@H]1[C@@H](O)[C@@]2(O)c3c(OC)cc(OC)cc3O[C@@]2(c2ccc(OC)cc2)[C@@H]1c1ccc(F)cc1 | · | · | · | 83* | 91* | 20*
Cc1cc(C(=O)Nc2ccc(Br)cn2)sc1C | · | · | · | 24 | · | ·
O=C(NCCc1ccccn1)c1ccc(OC2CCN(CCc3ccccc3)CC2)cc1 | 1 | 8 | 13 | 45* | -1 | 7
COC(=O)C1=C(C)N(C)C(=NCc2ccccc2)NC1c1ccccc1C(F)(F)F (stereo unspecified) | · | · | · | -12 | · | ·
CCC(=O)N1CCCC1(C)C(=O)Nc1ccc(C)c(C)c1 (stereo unspecified) | · | · | · | 5 | · | ·
SMILES | SARS 3CLpro inh | BJeLR lethal | DUSP3 inh | PrPC surface inh | PrPC TRFRET cf | LD9 tox
COc1cc(OC)cc(C(=O)NCc2ccc3c(c2)cc(C)n3C)c1 | -2 | 6 | 18 | 56* | 1 | -4
CC1(C(=O)Nc2ccc3c(c2)OCO3)CCN1C(=O)Cc1ccc(-c2ccccc2)cc1 (stereo unspecified) | · | · | · | 16 | · | ·
Cc1ccccc1Nc1nc(NCc2ccco2)c2ccccc2n1 | -3 | -2 | 22 | 14 | · | ·
CC[n+]1c(/C=C(\C)SC)sc2ccccc21 | 0 | -11 | -6 | -1 | · | ·
COc1ccc2[nH]c3c(NCCC4=CCCCC4)ncnc3c2c1 | 1 | ? | -18 | 41* | 40* | 22*
Clc1cccc(CNc2ccn3nc(-c4ccc(OCc5ccccc5)cc4)cc3n2)c1 | · | · | · | 37* | 32* | -7
O=S(=O)(NCC(Nc1ccc(Cl)cc1)c1ccccc1)c1ccccc1 (stereo unspecified) | 2 | 17 | -7 | 21 | · | ·
CC(NC(=O)c1sc2ccccc2c1Cl)C1CCCO1 (stereo unspecified) | 5 | 3 | 5 | 38* | 44* | -4
C[C@@H]1CC=C[C@H]2[C@H]1C(=O)N(Cc1ccccc1)[C@H]2c1ccc2ccccc2c1Br | · | 5 | 27 | 42* | 50* | -3
Cc1onc(-c2ccccc2Cl)c1C(=O)OCC(=O)N1CCCc2ccccc21 | 4 | -3 | 27 | 30* | 6 | 2
Cc1ccc(S(=O)(=O)NN=Cc2ccccc2Cl)cc1 | · | · | · | 0 | · | ·
CCCCC(=O)NC(c1ccccc1OC)c1ccc2cccnc2c1O (stereo unspecified) | -2 | 37 | 24 | 40* | 31* | 27*
O=[N+]([O-])c1c(Nc2cccc(O)c2)cc(Cl)c2nonc12 | -1 | 79* | 15 | 85* | 92* | 98*
Cc1cccc2cc(C(c3nnnn3Cc3ccccc3)N3CCN(C)CC3)c(=O)[nH]c12 (stereo unspecified) | 0 | 3 | 8 | · | · | ·
COCCNC(=O)c1c(N)[nH]c(C(=O)c2ccc(Br)cc2)c1-c1c(OC)ccc2ccccc12 | · | · | · | -10 | · | ·
CCC(CC)C(=O)Nc1cccc(C(=O)NCc2ccco2)c1 | -3 | 2 | 1 | -4 | · | ·
O=C1C(=O)c2ccccc2-c2ccccc21 | 4 | 100* | 27 | 27* | 65* | 99*
CC(C)CSc1nnc2c3ccccc3n(C)c2n1 | 5 | -4 | 14 | 58* | 66* | -3
CCc1nnc(NS(=O)(=O)c2ccc(NC(=O)c3ccc(C#N)cc3)cc2)s1 | 3 | -6 | -19 | -1 | · | ·
O=C(NCC1CCCO1)c1sc2ccccc2c1Cl (stereo unspecified) | 0 | 12 | 21 | 9 | · | ·
CC(=O)c1ccc(NC(=O)COC(=O)CCC2CCCC2)cc1 | · | · | · | 0 | · | ·
Cc1[nH]n(-c2ccccc2)c(=O)c1/C=N/NC(=O)c1cccc(F)c1 | -1 | 23 | 3 | 52* | 54* | 23*
CCCCOCCCNC(=O)N[C@@H](CCSC)C(=O)OC | -2 | -10 | 7 | -2 | · | ·
COC(=O)Nc1ccc(S(=O)(=O)N2c3ccccc3CCC2C)cc1 (stereo unspecified) | 4 | 24 | 17 | 28* | 8 | 4

Screening results from PubChem.
